Here are results for eleven molecules from PubChem BioAssay (Tox21).

The nature of assay [1]: qHTS RealTime-Glo MT Cell Viability Assay in HEK293 cells - 16 hour (AID 1224872). Note: nearly all actives have a fitted effect of over 50% in size. Note: potency is the fitted concentration of half-maximal effect. In short, it runs like this: (§1)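 Tox21 10K qHTS, HEK293, 600 cells/well, RealTime-Glo reagent co-dispensed with cells; 5 h preincubation, compound by pintool, 37 C, luminescence at 0–40 h.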
(qHTS replaces the single test concentration by a dilution series.)

A short description of assay [2]: qHTS RealTime-Glo MT Cell Viability Assay in HepG2 cells - 8 hour (AID 1224873). Note: nearly all actives have a fitted effect of over 55% in size. In short, it runs like this: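 Real-time viability: cells seeded at 600 per well together with NanoLuc and cell-permeant prosubstrate, compounds added after 5 h incubation. Luminescence tracked at 0, 8, 16, 24, 32 and 40 h of exposure.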
Assay [3] can be described thus: qHTS RealTime-Glo MT Cell Viability Assay in HEK293 cells - 40 hour (AID 1224874). Note: nearly all actives have a fitted effect of over 50% in size. Note: potency is the fitted concentration of half-maximal effect. The settings on record: RealTime-Glo luminescence; max response: stronger effect = lower value. The method in brief:
(§2)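 Luminescence readout at each listed time point; HEK293, 600 cells/well, RealTime-Glo MT reagent added with cells; compounds pinned (23 nL in DMSO) after 5 h at 37 C; continuous culture at 37 C.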

Assay [4] is described as follows: A CellTox Green Cytotoxicity Assay to monitor cytotoxicity in HEK293 cells - 24 hour (AID 1224875). Note: series mostly up to about 77 µM; nearly all actives have a fitted effect of over 45% in size. In short, it runs like this:
(§3)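 Read-out: fluorescence of a cell-impermeant cyanine dye staining DNA of dead cells, proportional to cytotoxicity. HEK293, 600 cells/well with reagent, compound (23 nL DMSO) added after 5 h; reads at 0, 8, 16, 24, 32, 40 h.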

A short description of assay [5]: A CellTox Green Cytotoxicity Assay to monitor cytotoxicity in HepG2 cells - 16 hour (AID 1224876). Note: nearly all actives have a fitted effect of over 45% in size. In short, it runs like this: (§4)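 HepG2, 600 cells/well premixed w/ CellTox Green; 5 h settle, 37 C/5% CO2; pintool cpd add (DMSO); 37 C, 40 h; fluorescence read at 0, 8, 16, 24, 32, 40 h.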
A short description of assay [6]: qHTS RealTime-Glo MT Cell Viability Assay in HepG2 cells - 32 hour (AID 1224877). Note: nearly all actives have a fitted effect of over 55% in size. The method in brief: (§5)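 Cells + NanoLuc/prosubstrate dispensed (600 cells/well) → 5 h at 37 C/5% CO2 → compounds in DMSO transferred → 40 h incubation at 37 C, luminescence read at 0, 8, 16, 24, 32, 40 h.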
The nature of assay [7]: A CellTox Green Cytotoxicity Assay to monitor cytotoxicity in HepG2 cells - 24 hour (AID 1224878). Note: nearly all actives have a fitted effect of over 45% in size. The method in brief: as §4
A short description of assay [8]: A CellTox Green Cytotoxicity Assay to monitor cytotoxicity in HepG2 cells - 40 hour (AID 1224879). Note: nearly all actives have a fitted effect of over 40% in size. The method in brief:
as §4

A short description of assay [9]: qHTS RealTime-Glo MT Cell Viability Assay in HEK293 cells - 0 hour (AID 1224880). Note: top concentration of the series differs between compounds; nearly all actives have a fitted effect of over 45% in size. In short, it runs like this: as §2
A short description of assay [10]: A CellTox Green Cytotoxicity Assay to monitor cytotoxicity in HEK293 cells - 32 hour (AID 1224881). Note: nearly all actives have a fitted effect of over 40% in size. The method in brief:
as §3

Assay [11] is described as follows: A CellTox Green Cytotoxicity Assay to monitor cytotoxicity in HepG2 cells - 32 hour (AID 1224883). Note: nearly all actives have a fitted effect of over 50% in size. In short, it runs like this:
as §4

The nature of assay [12]: A CellTox Green Cytotoxicity Assay to monitor cytotoxicity in HEK293 cells - 8 hour (AID 1224884). Note: nearly all actives have a fitted effect of over 35% in size. The method in brief:
as §3

Assay [13] can be described thus: qHTS RealTime-Glo MT Cell Viability Assay in HepG2 cells - 16 hour (AID 1224885). Note: nearly all actives have a fitted effect of over 50% in size. The method in brief:
as §5

Assay [14] can be described thus: qHTS RealTime-Glo MT Cell Viability Assay in HEK293 cells - 24 hour (AID 1224886). Note: nearly all actives have a fitted effect of over 50% in size. Note: potency is the fitted concentration of half-maximal effect. In short, it runs like this:
as §1

The nature of assay [15]: qHTS RealTime-Glo MT Cell Viability Assay in HEK293 cells - 8 hour (AID 1224887). Note: nearly all actives have a fitted effect of over 50% in size. Note: potency is the fitted concentration of half-maximal effect. In short, it runs like this: as §2
Assay [16] is described as follows: A CellTox Green Cytotoxicity Assay to monitor cytotoxicity in HEK293 cells - 16 hour (AID 1224888). Note: nearly all actives have a fitted effect of over 35% in size. In short, it runs like this:
as §3

A short description of assay [17]: qHTS RealTime-Glo MT Cell Viability Assay in HepG2 cells - 0 hour (AID 1224889). Note: nearly all actives have a fitted effect of over 50% in size. The method in brief: as §5
The nature of assay [18]: A CellTox Green Cytotoxicity Assay to monitor cytotoxicity in HepG2 cells - 8 hour (AID 1224890). Note: nearly all actives have a fitted effect of over 45% in size. In short, it runs like this: as §4
The nature of assay [19]: qHTS assay to identify small molecule antagonists of the estrogen receptor alpha (ER-alpha) signaling pathway using the BG1 cell line in the presence of 0.1 nM 17-beta-estradiol - cell viability counter screen (AID 1259241). Note: nearly all actives have a fitted effect of over 40% in size. In short, it runs like this: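 Cytotoxicity counter-screen: live-cell protease activity measured by fluorescence (30 min reagent step) in the same wells. Cells were VM7Luc4E2 with endogenous ER-alpha and ERE-driven luciferase, treated 22 hr at 37C alongside 0.1 nM 17beta-estradiol final.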

The nature of assay [20]: A CellTox Green Cytotoxicity Assay to monitor cytotoxicity in HepG2 cells - 0 hour (AID 1224882). Note: nearly all actives have a fitted effect of over 35% in size. In short, it runs like this: as §4

Molecules are shown by their SMILES. Several values for one entry are separate records, joined by “and”; a condition that tells them apart may be missing. Identical values can stand only once. Inconclusive results are not listed. Activity calls are given as the source filed them. Calls come from the whole dose curve; as a rule, active = well fitted curve in the direction sought with a large enough effect in the repeat runs; inconclusive = weak or mixed curves; inactive = no such curve, though single readings can be large; an effect the other way counts as inactive or inconclusive.
% is set by controls: 0 for no effect and ±100 for the full control effect.

For `OCCO`, the Potency result in [1], in [2], in assay [4], in assay [5], in assay [6] and in assay [7] was “inactive” each time. The Potency entry in assay [8], in assay [9], in assay [10], in assay [11], in [12] and in assay [13] was “inactive” throughout. In addition, the Potency result in [14], in [15], in assay [16], in assay [17], in assay [18] and in assay [19] was “inactive” throughout. For the same molecule, the max response in assay [3] was -5.99% (inactive) and -0.466% (inactive).
Consider `CC(C)OC(=O)C(C)(C)Oc1ccc(C(=O)c2ccc(Cl)cc2)cc1`, for which the Potency is 21.9 µM (active) and 16.9 µM (active) in assay [1]; 24.5 µM (active) and 19 µM (active) in assay [3]; 19.5 µM (active) and 10.7 µM (active) in assay [14]; 24.5 µM (active) and 16.9 µM (active) in assay [15]. The Potency result in [2], in [4], in [5], in assay [6], in assay [7] and in assay [8] was “inactive” in each case. In addition, the Potency entry in assay [9], in assay [10], in assay [20], in [12], in assay [13] and in assay [16] was “inactive” throughout. Besides, the Potency entry in assay [17], in assay [18] and in assay [19] was “inactive” throughout.
Regarding `CCCCOCCOCCOCCO`, the Potency result in assay [1], in [2], in assay [4], in assay [5], in assay [6] and in [7] was “inactive” throughout. The Potency result in assay [8], in assay [9], in [10], in assay [11], in assay [12] and in [13] was “inactive” throughout. For the same molecule, the Potency entry in [14], in assay [15], in assay [16], in assay [17], in assay [18] and in assay [19] was “inactive” throughout. Further, the max response in assay [3] is 3.72% (inactive) and 4.47% (inactive).
As for `O=[N+]([O-])c1ccc2c(c1)Cc1ccccc1-2`, the Potency result in assay [1], in [2], in assay [4], in assay [5], in assay [6] and in [7] was “inactive” throughout. Besides, the Potency entry in [8], in assay [9], in assay [10], in assay [11], in [12] and in [13] was “inactive” in each case. In addition, the Potency entry in [14], in [15], in [16], in [17] and in [18] was “inactive” each time. In addition, the max response in assay [3] is 0.388% (inactive) and -3.63% (inactive).
As for `OC[C@H]1O[C@@H]2O[C@H]3[C@H](O)[C@@H](O)[C@@H](O[C@H]4[C@H](O)[C@@H](O)[C@@H](O[C@H]5[C@H](O)[C@@H](O)[C@@H](O[C@H]6[C@H](O)[C@@H](O)[C@@H](O[C@H]7[C@H](O)[C@@H](O)[C@@H](O[C@H]8[C@H](O)[C@@H](O)[C@@H](O[C@H]1[C@H](O)[C@H]2O)O[C@@H]8CO)O[C@@H]7CO)O[C@@H]6CO)O[C@@H]5CO)O[C@@H]4CO)O[C@@H]3CO`, the Potency entry in assay [1], in assay [2], in [4], in assay [5], in assay [6] and in assay [7] was “inactive” each time. Moreover, the Potency entry in assay [8], in assay [9], in assay [10], in assay [20], in assay [11] and in assay [12] was “inactive” throughout. The Potency entry in [13], in assay [14], in assay [15], in [16], in assay [17] and in assay [18] was “inactive” each time. In [19], the Potency result is “inactive”. In assay [3], the max response was 3.33% (inactive).
With `CCCCC(CC)COCC1CO1` (configuration not stated), the Potency entry in assay [1], in assay [2], in [4], in assay [5], in assay [6] and in [7] was “inactive” throughout. For the same molecule, the Potency entry in [8], in assay [9], in assay [10], in assay [20], in assay [12] and in assay [13] was “inactive” in each case. For the same molecule, the Potency entry in [14], in [15], in [16], in assay [17] and in assay [18] was “inactive” each time. Further, the max response in [3] was 1.02% (inactive) and 0.683% (inactive).
In the case of `CCCCCCCCCC(=O)OC`, the Potency result in assay [1], in assay [2], in assay [4], in assay [5], in assay [6] and in [7] was “inactive” each time. Also, the Potency entry in [8], in assay [9], in [10], in [11], in assay [12] and in assay [13] was “inactive” in each case. For the same molecule, the Potency entry in assay [14], in assay [15], in [16], in assay [17], in assay [18] and in assay [19] was “inactive” in each case. For the same molecule, the max response in assay [3] is 7.54% (inactive) and -2.85% (inactive).
Take `Cc1c(C(N)=O)cc([N+](=O)[O-])cc1[N+](=O)[O-]`: the Potency result in assay [1], in assay [2], in assay [4], in assay [5], in assay [6] and in [7] was “inactive” throughout. Also, the Potency result in assay [8], in assay [9], in assay [10], in assay [11], in assay [12] and in assay [13] was “inactive” in each case. Moreover, the Potency result in assay [14], in [15], in assay [16], in assay [17] and in assay [18] was “inactive” each time. Moreover, the max response in assay [3] was 1.58% (inactive) and 7.25% (inactive).
`OC(CCl)CCl`: the Potency entry in [1], in assay [2], in assay [4], in assay [5], in assay [6] and in assay [7] was “inactive” in each case. Further, the Potency result in assay [8], in assay [9], in assay [10], in assay [20], in assay [11] and in assay [12] was “inactive” each time. Also, the Potency result in assay [13], in assay [14], in assay [15], in [16], in [17] and in assay [18] was “inactive” in each case. The Potency result in [19] is “inactive”. The max response in [3] was 2.58% (inactive) and 9.25% (inactive).
For `CN(C)c1nc(N(C)C)nc(N(C)C)n1`, the Potency entry in assay [1], in [2], in [4], in assay [5], in assay [6] and in assay [7] was “inactive” each time. The Potency entry in assay [8], in assay [9], in assay [10], in assay [20], in assay [12] and in assay [13] was “inactive” throughout. Further, the Potency entry in assay [14], in [15], in [16], in [17] and in assay [18] was “inactive” throughout. Also, the max response in assay [3] was -18.5% (inactive) and -1.64% (inactive).
For the molecule `COc1c(Cl)c(Cl)c(Cl)c(Cl)c1Cl`, the Potency result in assay [1], in assay [2], in [4], in assay [5], in assay [6] and in [7] was “inactive” throughout. The Potency result in assay [8], in assay [9], in [10], in [20], in assay [12] and in [13] was “inactive” in each case. The Potency entry in assay [14], in assay [15], in assay [16], in [17], in assay [18] and in assay [19] was “inactive” each time. For the same molecule, the max response in assay [3] was -6.1% (inactive) and 5.51% (inactive).
